Results as given in PubChem BioAssay (NCI).
The panel holds about 83,000 compounds, 20% with a hit somewhere; the sample as a whole holds those more often.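 Compound tested at a single concentration for 48 hours in 96-well plates; a percent growth value below 10 was scored as active.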 Values without a mark were called inactive. Calls of active or inactive are those of the source.

Experiments:
Assay in all cases: NCI-60 one-dose screen, 48 h (100 = growth as untreated, 0 = no growth, -100 = all killed)
Details in all cases: 10 µM unless noted
T-47D breast = system: T-47D breast
BT-549 breast = system: BT-549 breast
MDA-MB-435 melanoma = system: MDA-MB-435 melanoma
SW-620 colon = system: SW-620 colon
HCT-116 colon = system: HCT-116 colon
HCC-2998 colon = system: HCC-2998 colon
KM12 colon = system: KM12 colon
MCF7 breast = system: MCF7 breast

| Structure (SMILES) | growth (T-47D breast) | growth (BT-549 breast) | growth (MDA-MB-435 melanoma) | growth (SW-620 colon) | growth (HCT-116 colon) | growth (HCC-2998 colon) | growth (KM12 colon) | growth (MCF7 breast) |
| --- | --- | --- | --- | --- | --- | --- | --- | --- |
| Cc1nc(-c2cc3ccccc3c(N3CCN(C)CC3)n2)cs1 | 84.3% | 97.5% | 99.9% | 98.6% | 93% | 95.3% | 103% |  |
| CCCCCCNC(=O)Oc1ccc(/C(=C(\C)c2ccc(OC)cc2)c2ccc(OCCN(C)C)cc2)cc1 | 68.1% | 85.1% | 87.7% | 83.6% | 37.2% | 88.3% | 99.2% |  |
| CCOC(=O)/C=c1\sc2n(c1=O)C1C(NN=2)N(CC)C(=O)N1CC (configuration not stated) | 84% | 57.7% | -17.8% (active) | 31.7% | 28.8% | 77.1% | 36% |  |
| COc1ccc(-c2oc3cc(O)cc(O)c3c(=O)c2OC)cc1O | 22.6% | 40.3% | -34.3% (active) | 29.6% | 12.4% |  | 26.2% | 25.8% |
| COC(=O)c1c(C(=O)OC)c2n(CC(=O)Nc3cccc4cccnc34)c3ccccc3n2c1C(=O)c1ccc(C)cc1 | 83.4% | 110% |  | 95.1% | 49.5% | 103% | 109% | 93.4% |
| COc1ccc(NS(=O)(=O)c2ccc(-c3cnc(C4CC4)o3)cc2)cc1Cl | 30.3% | 57.5% |  | 22.6% | 26.7% | 53.1% | 22.7% | 17.4% |
| COc1cc(O)c2c(c1)/C=C/C[C@H](O)[C@H](O)C(=O)/C=C\C[C@H](C)OC2=O | -1.9% (active) | -29.2% (active) |  | -9.76% (active) | -16.3% (active) | -41.9% (active) | 19.1% | 0.782% (active) |
| COc1cc(C2=NN(C(C)=O)C(c3ccc(N4CCOCC4)cc3)C2)cc(OC)c1OC (configuration not stated) | 97.1% | 92.2% |  | 105% | 95.7% | 107% | 106% | 96.3% |
| CC(C)C(=O)Nc1ccc(-c2nc(-c3cccc(O)c3)c(-c3ccnc(Br)c3)[nH]2)cc1 | 7.84% (active) | 60.5% |  | 43.2% | 53.4% | 67.9% | 43.3% | 11.7% |
| O=S(=O)(Nc1ccc(I)c(Cl)c1)c1ccc(-c2cnc(C3CC3)o2)cc1 | 26.9% | 57.1% |  | 15.3% | 26.6% | 59.1% | 32% | 17% |
| C#C[C@]1(O)CC[C@H]2[C@@H]3CC=C4c5sc(-c6ccc(OC)cc6)nc5CC[C@]4(C)[C@H]3CC[C@@]21C | 73.6% | 47% |  | 51.3% | 59.9% | 90.1% | 60% | 27.6% |
| COc1ccc(NC(=O)[C@H](C)NC(=O)OC(C)(C)C)cc1C(=O)Nc1cccc(-c2cc(=O)c3c(OC)c(OC)c(OC)cc3o2)c1 | -24.7% (active) | -85% (active) |  | -25.6% (active) | -61.7% (active) | -60.8% (active) | -36.4% (active) | -9.71% (active) |
| O=C(CN1CCN(c2cc(=O)n(-c3ccccc3)c3ccccc23)CC1)Nc1ccc([N+](=O)[O-])cc1 | 64.9% | 94.5% |  | 92.3% | 92.6% | 105% | 92.9% | 88.2% |
| COC(=O)Nc1ccc(-c2nc(-c3cccc(O)c3)c(-c3ccnc(Br)c3)[nH]2)cc1 | 34.7% | 66.1% |  | 70.3% | 49.7% | 84.7% | 50.7% | 14.6% |
| COc1ccc(Oc2ccc(C3CC(c4cc(OC)c(OC)c(OC)c4)=NN3C(C)=O)cc2)cc1 (configuration not stated) | 9.08% (active) | 45.5% |  | 46.9% | 19.5% | 42.2% | 27.5% | 10.1% |
| O=C1/C(=C/c2ccccc2[N+](=O)[O-])Oc2ccc(O)cc21 | 44.2% | 49.9% |  | -14.7% (active) | -20.5% (active) | 73.3% | 64.2% | 6.93% (active) |

| Structure (SMILES) | growth (T-47D breast) | growth (BT-549 breast) | growth (MDA-MB-435 melanoma) | growth (SW-620 colon) | growth (HCT-116 colon) | growth (HCC-2998 colon) | growth (KM12 colon) | growth (MCF7 breast) |
| --- | --- | --- | --- | --- | --- | --- | --- | --- |
| COc1ccc(-c2cc(-c3ccc(Cl)cc3)nc3nc(N)nn23)cc1 | 91.4% | 92.3% |  | 104% | 98.8% | 100% | 99.7% | 89.9% |
| O=S(=O)(Nc1cc(Cl)cc(Cl)c1)c1ccc(-c2cnc(C3CC3)o2)cc1 | 41.7% | 58.4% |  | 26.1% | 31.3% | 56.7% | 24.2% | 20.9% |
| O=C(Nc1cccc(-c2nc(-c3ccc(NC(=O)c4cccnc4)cc3Cl)no2)c1)Nc1ccc(NC(=O)C2CC2)c(C(F)(F)F)c1 | -51.1% (active) | -39.5% (active) |  | -59.9% (active) | -52.8% (active) | -69.6% (active) | -63.9% (active) | -66.8% (active) |
| COc1ccc2c(C3=C(c4cn(C)c5ccccc45)C(=O)NC3=O)coc2c1 | 44% | 82.6% |  | 39% | 15.8% | 28.2% | 32.1% | 24.3% |
| C=CCn1c(SCC(=O)Nc2cccc(C(=O)/C=C/c3ccc(Br)cc3)c2)nc2ccccc2c1=O | 76% | 45.8% |  | 76.3% | 8.62% (active) | 93.8% | 81.3% | 26.6% |
| COc1ccc(Cn2cc3c(c2-c2ccccc2)CCCc2cnoc2-3)cc1[N+](=O)[O-] | 67.7% | 81% |  | 41.3% | 46.9% | 85.7% | 49.4% | 34.4% |
| O=S(=O)(Nc1ccc2c(c1)OC(F)(F)O2)c1ccc(-c2cnc(C3CC3)o2)cc1 | 31.6% | 52.1% |  | 23.7% | 23.7% | 72.8% | 30.9% | 19.9% |
| CCOC(=O)c1c(Nc2ccccc2)nn2c(-c3ccc(OC)c(OC)c3)ccnc12 | 41.3% | 112% |  | 40.9% | 42.7% | 52.2% | 44.9% | 55% |
| Cc1ccc(-c2nnc3sc(C4=Cc5ccccc5OC=C4)nn23)cc1 | 91.6% | 95.7% |  | 99.9% | 104% | 101% | 106% | 88.9% |
| CN(C)c1ccc(/C=N/Nc2nc(N/N=C/c3ccc(N(C)C)cc3)nc(N3CCOCC3)n2)cc1 | 94.7% | 106% |  | 83.8% | 35.7% | 103% | 104% | 54.8% |
| C#C[C@]1(O)CC[C@H]2[C@@H]3CC=C4c5sc(C6CCOCC6)nc5CC[C@]4(C)[C@H]3CC[C@@]21C | 57.8% | 77.6% |  | 85.5% | 64.4% | 84.3% | 59.8% | 75.6% |
| N#C/C(=C\c1ccc2ccccc2c1)C(=O)Nc1sc2c(c1C#N)CCC2 | 87.5% | 94.6% |  | 111% | 106% | 113% | 101% | 94.8% |
| CC(=O)Nc1nc2c(s1)C1=CC[C@H]3[C@@H]4CC[C@H](C(C)=O)[C@@]4(C)CC[C@@H]3[C@@]1(C)CC2 | 68% | 62.3% |  | 82.3% | 60.4% | 96.9% | 47.7% | 20.6% |
| CCC(=O)Nc1cc(Nc2cc(NC3CC3)n3ncc(C#N)c3n2)ccc1C | 6.41% (active) | 29.5% |  | 17.4% | 19.2% | 41.6% | 32.5% | 3.83% (active) |
| COc1ccc(-c2nc3cc(Cl)c(Cl)cc3n2CC(=O)N=Nc2c(O)[nH]c3ccc(Cl)cc23)cc1 | -14.4% (active) | 25.8% |  | 32.1% | 7.71% (active) | 29.8% | 59% | 40% |
